Compounds with a hit are over-represented: about 1.2% of the library has one in this group of screens.
RGS8-Gao: modulates binding of RGS8 to human Galphao | actives 0.34% (n = 220,000) | response (percent of control binding), % at 10 µM | multiplexed bead flow cytometry; actives lie on both sides; in the data active means response below about 60% or above about 140%; inactive means in between;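 further: Galphao activated as the GDP aluminium fluoride complex binding bead-coupled RGS8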
Target sequence (P09471 whole entry, looked up): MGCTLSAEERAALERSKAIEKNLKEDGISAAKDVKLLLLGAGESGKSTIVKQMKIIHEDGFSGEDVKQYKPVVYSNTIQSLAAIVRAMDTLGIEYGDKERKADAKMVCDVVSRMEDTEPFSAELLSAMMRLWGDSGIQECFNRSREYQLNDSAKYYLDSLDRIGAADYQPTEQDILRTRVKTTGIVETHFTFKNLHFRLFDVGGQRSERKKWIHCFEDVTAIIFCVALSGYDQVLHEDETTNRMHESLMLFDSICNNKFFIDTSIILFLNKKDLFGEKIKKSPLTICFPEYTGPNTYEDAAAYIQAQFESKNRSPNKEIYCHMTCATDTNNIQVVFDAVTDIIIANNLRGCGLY
RGS16-Gao: RGS16-Galphao interaction regulator (human). actives 0.38% (n = 220,000). bead-based flow cytometry RGS16-Galphao binding, fluorescence; actives lie on both sides. binding response (% of control), % at 10 µM;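 further: Galphao activated by GDP with aluminum fluoride before binding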
Avidin fluor: compound fluoresces at 488/530 nm on avidin beads | fluorescence (KMESF) at 10 µM | compound fluorescence 488/530 nm, flow cytometry; stronger effect = higher value | actives 0.38% (n = 220,000); in the data active means fluorescence above about 47
GSH fluor: compound fluoresces at 488/530 nm on GSH beads; GSH beads flow cytometry, compound fluorescence 488/530 nm; stronger effect = higher value; actives 0.25% (n = 190,000); fluorescence (KMESF) at 10 µM; in the data active means fluorescence above about 89;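 further: glutathione beads carrying GST-tagged Bcl family fusion proteins plus one bare bead set; values are compound well signal with DMSO vehicle wells as background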
RGS7-Gao reg: human RGS7-Galphao interaction regulation | P09471 | Multiplexed bead flow cytometry, RGS7-Galphao binding; actives lie on both sides | binding response (% of control), % at 10 µM | actives 0.35% (n = 220,000) | AID 1439; in the data active means binding response below about 49% or above about 150%; inconclusive means no clear call, values can overlap the other calls; inactive means in between;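 further: fluorescent Galphao held in activated GDP-AlF4 state binding bead-coupled RGS7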
RGS4-Gao reg: human RGS4-Galphao interaction regulation; P09471; Multiplexed bead flow cytometry, RGS4-Galphao binding; actives lie on both sides; binding response (% of control), % at 10 µM; actives 0.33% (n = 220,000); AID 1415; in the data active means binding response below about 49% or above about 150%; inactive means in between;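 further: fluorescent Galphao activated with aluminum fluoride binding bead-coupled RGS4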
RGS4-Gao HTS: modulates binding between human RGS4 and Galphao. RGS4–Galpha-o binding response, % at 10 µM. multiplexed bead flow cytometry, RGS–Galpha-o binding. actives 99% (n = 1,600). shares compounds with RGS16-Gao;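 further: fluorescently labeled Galpha-o bound to GDP with aluminium fluoride binding biotinylated RGS beads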
Target sequence (P09471 whole entry, looked up): as above
Target sequence (P49798 whole entry, looked up): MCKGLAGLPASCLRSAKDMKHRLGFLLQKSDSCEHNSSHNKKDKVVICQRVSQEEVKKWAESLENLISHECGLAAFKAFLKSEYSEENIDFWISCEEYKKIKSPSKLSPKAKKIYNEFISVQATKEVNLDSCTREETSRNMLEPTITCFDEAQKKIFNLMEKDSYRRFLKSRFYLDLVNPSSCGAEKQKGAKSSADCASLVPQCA
Avidin counter: biotin-avidin bead binding disruption counter-screen; shares compounds with RGS16-Gao; AID 1783; streptavidin beads, fluorescein-biotin binding, flow cytometry; 1,700 tested, under 10 active; inhibition, % at 10 µM;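 active means inhibition above 50%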;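 further: median green fluorescence of gated singlet beads compared with DMSO control wells; 0% = DMSO wells and 100% = complete loss of bead fluorescence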
RGS8-Gao confirm: confirmation of regulators of human RGS8-Galphao interaction | binding response (% of control), % at 10 µM | AID 1836 | actives 3% (n = 1,700) | shares compounds with RGS16-Gao | bead-based flow cytometry RGS8-Galphao binding, fluorescence; actives lie on both sides; in the data active means binding response below about 72% or above about 130%; inactive means in between;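 further: Galphao activated as GDP AlF4 complex before binding bead RGS8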
RGS7-Gao single: confirmation of regulators of human RGS7-Galphao interaction; shares compounds with RGS16-Gao; bead-based flow cytometry RGS7-Galphao binding; actives lie on both sides; response (percent of control binding), % at 10 µM; actives 7.8% (n = 1,700); AID 1837; in the data active means response below about 75% or above about 130%; inactive means in between;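 further: fluorescent Galphao activated with GDP and aluminum fluoride binding bead-coupled RGS7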
RGS16-Gao conf: RGS16-Galphao interaction regulation, single point confirmation | actives 4% (n = 1,700) | response (% of control binding), % at 10 µM | bead-based flow cytometry, RGS16-Galphao binding; actives lie on both sides | shares compounds with RGS16-Gao | AID 1838; in the data active means response below about 74% or above about 130%; inactive means in between;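 further: Galphao activated as the GDP aluminium fluoride complex binding bead-coupled RGS16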
RGS4-Gao single: confirmation of regulators of human RGS4-Galphao interaction | shares compounds with RGS16-Gao | RGS4-Galphao binding, multiplexed bead flow cytometry; actives lie on both sides | binding response (% of control), % at 10 µM | actives 4% (n = 1,700) | AID 1840; in the data active means binding response below about 74% or above about 130%; inactive means in between
RGS19-Gao conf: confirmation of regulators of human RGS19-Galphao interaction; shares compounds with RGS16-Gao; bead-based flow cytometry RGS19-Galphao binding; actives lie on both sides; response (percent of control binding), % at 10 µM; actives 5% (n = 1,700); AID 1841; in the data active means response below about 50% or above about 160%; inactive means in between;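 further: 100% = no compound control and 0% = blank background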
The depositor's hits bear a star; i = inactive; ? = inconclusive; / = not tested or not shown; [ ] = remark or other dose. Unless noted, how the calls were made is not given here.

SMILES	RGS8-Gao	RGS16-Gao	Avidin fluor	GSH fluor	RGS7-Gao reg	RGS4-Gao reg	Avidin counter	RGS8-Gao confirm	RGS7-Gao single	RGS16-Gao conf	RGS4-Gao single	RGS19-Gao conf	others
O=C(CSc1nnnn1-c1ccccc1)Nc1ccc(Cl)cc1	98	101	13	24	96	101	/	/	/	/	/	/
Cc1ccc(C(=O)NCc2nnc(SCC(=O)NC(C)c3ccccc3)n2C)cc1 (stereo unspecified)	103	105	11	21	92	101	/	/	/	/	/	/
Cc1cc(S(N)(=O)=O)c(N)c(S(N)(=O)=O)c1	103	100	6	/	?	102	/	/	/	/	/	/
CS(=O)(=O)N(CC(=O)NCc1ccccn1)Cc1ccc(Cl)cc1	102	107	37	27	102	101	/	/	/	/	/	/
FC(F)(F)c1nnc2ccc(N3CCCCCC3)nn12	173*[activator]	/	6	30	122	149	-1	101	88	93	96	96	RGS4-Gao HTS=149*
CC1CCCC(NC(=O)COC(=O)Cc2cn3ccsc3n2)C1C (stereo unspecified)	3.7*	-64*	/	8	-19*	-58*	-1	103	99	107	100	99
Cc1nn(C(=O)N2CCCCC2)c(C)c1CN1C(=O)c2ccccc2C1=O	/	/	/	12	/	/	0	102	105	103	103	66
CCCCC(CC)CNC(=O)C(=O)c1ccccc1NC(C)=O (stereo unspecified)	103	106	4	9	101	101	/	/	/	/	/	/
COc1ccccc1/C=C/C=C1\Oc2c(ccc(O)c2CN2CCN(CCO)CC2)C1=O	146*[activator]	284	127*	15	246*[activator]	218*[activator]	1	104	107	101	101	80
CCCCCCOc1ccc(N2C(=O)CC(N3CCN(CCN=CC4C(=O)CC(C)(C)CC4=O)CC3)C2=O)cc1 (stereo unspecified)	97	103	85*	14	158*[activator]	121	-2	99	97	98	98	94	RGS4-Gao HTS=121*
COC(=O)c1cc(C)sc1NC(=O)c1cccnc1	/	/	/	46	/	/	2	100	101	99	100	99
COc1ccc(OC)c(/C=C/C(=O)OCC(=O)c2c(N)n(C)c(=O)n(C)c2=O)c1	102	104	20	10	99	99	/	/	/	/	/	/
Cc1ccc(Cl)cc1NC(=O)COC(=O)C1CC1	90	57	16	12	99	103	/	/	/	/	/	/
COc1ccc(Cl)cc1S(=O)(=O)N1CCCC1	/	/	/	44	/	/	0	102	103	106	103	110
O=C(CSc1ccccn1)c1ccc(F)cc1	89	92	5	6	90	87	/	/	/	/	/	/
Cn1nc(C(F)(F)F)c(-c2ccc(F)cc2)c1NC(=O)c1ccco1	116	176*[activator]	61*	/	?	188*[activator]	0	97	74*	85	83	68
CCCc1nc2oc3c(NCCOCCO)ncnc3c2c2c1COC(C)(C)C2	127	162	20	27	173*[activator]	165*[activator]	-2	101	102	96	100	76
Cc1c(Br)c(=O)oc2c(Br)c(O)c(O)cc12	42*	16*	1	6	53	52	-1	93	93	92	91	87	RGS4-Gao HTS=52*
Cc1cc(S(=O)(=O)Nc2cc(C)c(O)c(C)c2)c(C)s1	/	/	/	30	/	/	2	99	94	96	100	73
Cc1onc(-c2ccccc2Cl)c1C(=O)N1CCCc2ccccc21	101	100	10	30	99	100	/	/	/	/	/	/
O=C(Nc1ccccc1Br)C1CCN(C(=O)Cc2ccccc2)CC1	90	21*	6	17	97	97	1	106	105	109	103	110	RGS4-Gao HTS=97*
O=C(NNS(=O)(=O)c1ccccc1)C1CC(c2cccnc2)=NO1 (stereo unspecified)	100	100	9	16	?	100	/	/	/	/	/	/
CCO[C@@H]1OC(C(=O)N2CCN(Cc3ccc4c(c3)OCO4)CC2)=C[C@H](c2csc3ccccc23)[C@H]1CCCO	101	101	7	17	100	104	/	/	/	/	/	/
CN(CC(=O)N1CCN(c2cccc(Cl)c2)CC1)S(=O)(=O)c1cccs1	131	178*[activator]	/	32	144	177*[activator]	-2	101	97	100	99	99
CCc1ccc(S(=O)(=O)/N=C2/C=C(Sc3ncn[nH]3)C(=O)c3ccccc32)cc1	63	24*	7	21	84	92	/	/	/	/	/	/	RGS4-Gao HTS=92*
O=C1CCCC(=O)C1C(=O)C1CCN(S(=O)(=O)c2ccccc2)CC1	99	103	12	14	98	100	/	/	/	/	/	/
Cc1ccccc1/C=C/c1nc2ccccc2c(=O)[nH]1	42*	14*	0	/	?	7.3*	-2	102	100	102	102	108
O=C1c2ccccc2C(=O)N1CC1CCCO1 (stereo unspecified)	100	98	7	19	98	100	/	/	/	/	/	/
CC1(C)CC(=O)C(C=NCC(N)=O)=C(O)C1	146*[activator]	151	12	32	149	147	/	/	/	/	/	/	RGS4-Gao HTS=147*
Cc1cc[n+]2n1CC(O)C2 (stereo unspecified)	/	/	/	/	/	/	2	103	97	101	103	85

Screens as filed in PubChem BioAssay.
